Source: PubChem
Most compounds without a hit are left out; they make up all but 7.8% or so of the library.
PostGolgi ctrl: growth of the yeast control strain, post-Golgi counter-screen. efflux-deficient yeast background strain, growth absorbance A615, 16 h. hit rate 5% among 98,000. inhibition, % at 10 µM
sEH inhibitor: inhibitors of human soluble epoxide hydrolase; recombinant human sEH enzymatic activity assay; P34913; inhibition, % at 2 µM; hit rate 0.34% among 91,000; AID 707; in the data active means inhibition above about 80%
sEH activator: soluble epoxide hydrolase (human) activation | P34913 | hit rate 0.04% among 91,000 | activation, % at 2 µM | purified human sEH enzymatic activity, activator screen; in the data active means activation above about 37%
Cav32 inh: inhibitors of human Cav3.2 T-type calcium channel | O95180 | Cav3.2-expressing cells, Fluo-4 calcium fluorescence FDSS; stronger effect = lower value | B-score at 10 µM | hit rate 4% among 100,000 | AID 449739;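 active means single-dose well whose peak fluorescence ratio is a statistical outlier from its plate by either plate-standardised score or position-corrected B-score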
PostGolgi yeast: growth inhibition of a yeast mutant, post-Golgi transport screen; post-Golgi transport phenotypic cell assay; inhibition, % at 10 µM; hit rate 0.9% among 98,000;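 further: yeast cells grown in 1536-well plates; yeast grown about 18 h at 30C before absorbance read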
* hit, by the source's call; . = not tested or not shown. Unless noted, no stated cut-off is given here; in the data, active means inhibition above about 30%; inactive means the rest.

SMILES	PostGolgi ctrl	sEH inhibitor	sEH activator	Cav32 inh	PostGolgi yeast
CCOC(=O)c1cccc(NC(=O)CS(=O)(=O)Cc2nc(-c3cccc(OC)c3)oc2C)c1	0	.	.	-5.2*	-6
Cc1ccccc1N1C(=O)N(c2cccc(C(F)(F)F)c2)C2CS(=O)(=O)CC21 (centres undefined)	39*	6	-6	-0.61	6
CCC(C)Oc1nc2ccccc2nc1NS(=O)(=O)c1ccccc1 (centres undefined)	31*	15	-17	-3.2	-5
COc1cccc(C2CC(c3cccs3)=NN2C(=S)Nc2ccccc2)c1OC (centres undefined)	10	7	-7	-4.1	-1
CCc1ccc(NC(=O)CN(c2ccc3c(c2)OCO3)S(=O)(=O)c2c(C)noc2C)cc1	29	2	0	-0.16	-4
Cc1ccc(Cn2ncc3c(N4CCOCC4)ncnc32)cc1	7	5	-2	0.81	-3
CN=C1S/C(=C\c2cccn2-c2cccc(Br)c2)C(=O)N1C	.	10	-8	-0.78	.
CC(=O)c1ccc(OCCCC(=O)OCC(=O)N2CCN(c3ccccc3)CC2)cc1	-1	7	-7	0.26	-1
CCOC(=O)c1ccccc1NC(=O)CSc1nc2ccccc2n1CC(=O)N1CCCC1	3	2	1	-0.1	2
Cc1ccc2nc3c(cc(C#N)c(=O)n3-c3nccs3)c(=O)n2c1	31*	.	.	1.3	4
CC1=C(C(=O)Nc2ccccc2)C(c2ccc(C)o2)N2C(=O)CSC2=N1 (centres undefined)	-1	-4	5	-7.9*	0
N#C/C(=C/c1ccc(N2CCOCC2)o1)c1ccc(Cl)cc1	1	0	1	.	19
COC(=O)C1=C(Nc2ccc(C)cc2)C=C(C)C(C(=O)OC)C1c1ccc(OC)cc1 (centres undefined)	.	5	-5	-4.1*	.
Cc1ccc(C)c(Cn2cnc3c(cnn3C(C)(C)C)c2=O)c1	21	-1	1	-4.8*	1
COC(=O)CCCC1=CC2=C(c3ccccc3)C(=O)C(C)(OC(=O)C3CCCC3)C(=O)C2=CN1C(CO)CO (centres undefined)	.	.	.	0.86	.
CCc1nc(C)cn1S(=O)(=O)c1cc(C)c(OC)cc1C	0	.	.	-3.8*	-2
CCOc1ccccc1OCC(=O)NN1Cc2ccccc2C1=N	5	-8	9	-0.22	-4
CC1=CC(C)(C)Nc2ccc(OC(=O)C(Cc3ccccc3)N3C(=O)c4ccccc4C3=O)cc21 (centres undefined)	3	-11	12	-1.7	1
COc1ccc(S(=O)(=O)N(CC(=O)N/N=C/c2cccs2)c2ccc(C)cc2)cc1OC	-3	6	-4	-6.1*	17
CCn1c(CNc2ccc(Cl)cc2)nnc1SCC(=O)OC1CCCCC1	.	16	-13	-8.4*	.
CC(C)=CC(=O)OCC(=O)Nc1nc(C)c(Cl)cc1Cl	-4	.	.	0.012	-1
CS(=O)(=O)Nc1ccc(C(=O)NCc2cccnc2)cc1	31*	-4	8	1.4	0
COc1ccc(CCNc2oc(COc3ccccc3Cl)nc2C#N)cc1OC	28	-8	7	-5.8*	3
COc1ccc(C2=CC(=O)CCC2)cc1	.	.	.	1.2	.
COC(=O)c1ccccc1S(=O)(=O)Nc1ccc(OC)nc1	-3	-10	10	0.28	26
SMILES	PostGolgi ctrl	sEH inhibitor	sEH activator	Cav32 inh	PostGolgi yeast
COCCNC(=O)C(c1ccc(C)o1)N(CC1CCCO1)C(=O)Cn1nnc2ccccc21 (centres undefined)	26	4	-5	-0.088	-2
CSc1ncccc1C(=O)OCc1ccccc1F	36*	4	-5	-2.2	-5
O=C(CSc1nc2ccccc2c(=O)n1Cc1ccco1)c1ccccc1	31*	6	-7	-2.2	-4
O=C(CSc1ncc(C(F)(F)F)cc1Cl)N1CCN(S(=O)(=O)c2ccccc2)CC1	15	-8	8	-4.1*	-4
O=C(NCC1CCCO1)c1sc(=S)n2c1[nH]c(=O)c1ccc(C(=O)N3CCCCC3)cc12 (centres undefined)	2	.	.	-0.46	-1
CC1Cc2ccccc2N1C(=O)CSc1nnc2c(n1)[nH]c1ccc(F)cc12 (centres undefined)	.	-7	5	-5.9*	.
Cc1cc(NC(=O)COC(=O)C(Nc2ccc(C(F)(F)F)cc2Cl)C(C)C)no1 (centres undefined)	59*	4	-4	-4.5*	3
Cc1cccc(C(=O)Nc2ccc(O)cc2)c1	4	5	-4	-0.047	-1
Cc1ccc(Sc2cc(Cl)nc(N)n2)cc1	10	6	-5	0.19	-8
O=C(NCc1ccccc1)C1(C(F)(F)F)C/C(=C\CCO)CCCO1 (centres undefined)	.	.	.	0.38	.
Cc1ccc(C(=O)Nc2cc(Cl)ccc2N2CCCCC2)s1	20	6	-8	-2.3	0
CCOC(=O)CN(C(=O)CSc1nnc(-c2cccc(OC)c2)o1)c1ccc(F)cc1	12	0	-2	-0.76	-16
CCCCCCc1cc2cc(S(=O)(=O)c3ccc(Cl)cc3)c(=O)oc2cc1O	.	.	.	-0.21	.
CCCCNC(=S)NNC(=O)c1nn(C)cc1Cl	.	8	-5	-0.07	.
O=S(=O)(c1ccc(-c2csc(-c3cccnc3)n2)cc1)N1CCCC1	19	-3	7	-0.13	13
O=C(Nc1ccc2c(c1)nc1n2CCN(C2CCCCC2)C1)NC1CCCCC1	20	89*	-89	-2.6	14
O=C(CCSc1ccc(Cl)cc1)N1CCN(c2ncccn2)CC1	6	4	-4	-4.7*	14
Cc1c(C(=O)NCc2ccccc2)c(-c2ccccc2)nn1-c1ccccc1	15	8	-6	1.1	-7
CCCCOc1ccc(S(=O)(=O)N2CCCCCC2)cc1	18	-5	6	-2.4	8
Cc1ccc(Nc2nnc(SCC(=O)NCc3ccco3)s2)cc1	-2	.	.	-1.1	-6
O=C(Nc1ccccc1)C1=C[C@H](c2coc3ccccc3c2=O)C[C@H](OCCCCO)O1	.	.	.	0.48	.
CC(C)c1ccc(CN(C(=O)C2COc3ccccc3O2)C2CCS(=O)(=O)C2)cc1 (centres undefined)	63*	7	-7	-4.4*	1
O=C(c1ccc(COc2ccccc2Cl)o1)N1CCN(Cc2ccc3c(c2)OCO3)CC1	27	.	.	-4.9*	-5
COc1ccc(-n2c(COc3ccc4ccccc4c3)nnc2SCC(=O)NCc2ccco2)cc1	24	7	-6	-6.4*	-5
CCc1ccc(-c2cc(C(=O)N3N=C(C(F)F)CC3(O)C(F)F)c3ccccc3n2)cc1 (centres undefined)	37*	1	0	-1.5	2
O=C(Cn1cnnn1)Nc1ccccc1Cc1ccccc1	0	2	0	-0.024	0
CCCn1c2c(c(O)c(C(=O)Nc3ncccc3C)c1=O)CCCC2	43*	.	.	-1.8	-2
